Reference: PubChem BioAssay AID2174 (The Scripps Research Institute Molecular Screening Center, 2009)
Screen size: about 320,000 compounds; about 500 (0.16%) were called active.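 The calls were made as follows: active = inhibition above the mean of all tested compounds plus 3 SD, set per campaign (cut at about 14% in these data); inactive = the rest.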 For the sample, actives were picked, then their nearest neighbours and some compounds at random.

Target: Acyl-protein thioesterase 1 (Homo sapiens) (UniProt O75608)
Test: inhibition of human lysophospholipase 1 – biochemical, fluorescence polarization, FP-Rh probe ABPP, counter-screen for PME1 inhibitor project, primary screen (AID 2174);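 also: inhibitors block serine hydrolase probe labeling of LYPLA1 so polarization falls; 0% = enzyme with DMSO and 100% = wells lacking LYPLA1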
Conditions: recombinant LYPLA1, FP-Rh probe fluorescence polarization; at 5.9 µM; active compounds read high

Sequence of Acyl-protein thioesterase 1 (Homo sapiens) (O75608 whole entry, looked up): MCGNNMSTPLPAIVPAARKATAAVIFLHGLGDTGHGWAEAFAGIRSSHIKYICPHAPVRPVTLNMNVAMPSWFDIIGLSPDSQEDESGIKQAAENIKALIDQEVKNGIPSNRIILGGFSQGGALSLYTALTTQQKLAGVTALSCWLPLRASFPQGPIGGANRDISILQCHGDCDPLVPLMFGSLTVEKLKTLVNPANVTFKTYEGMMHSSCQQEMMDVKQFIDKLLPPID

SMILES | inhibition
O=C(CC1Nc2ccccc2NC1=O)Nc1ccccc1 (stereo not given) | -11.2% (inactive)
CC(C)CC1(C(=O)NCc2ccccn2)C=CCN1C(=O)c1ccccc1 (stereo not given) | 0.98% (inactive)
CN1CCN(C(=O)N2c3ccccc3CCc3ccccc32)CC1 | 3.26% (inactive)
COc1cccc(C(C(=O)NC2CCCC2)N(C(=O)c2ccco2)c2cccc(C(C)=O)c2)c1OC (stereo not given) | 0.23% (inactive)
CC(C)CCNC(=O)CCNS(=O)(=O)c1ccc(Cl)cc1 | -1.02% (inactive)
O=C(CCNS(=O)(=O)c1ccccc1C(F)(F)F)Nc1ccncc1 | -2.82% (inactive)
COc1ccc(C2C(C#N)=C(N)Oc3n[nH]c(C)c32)cc1CN1CCN(c2ccc(F)cc2)CC1 (stereo not given) | -1.23% (inactive)
Cc1ccc(N2CCN(C3=NC(=O)/C(=C\c4cccs4)S3)CC2)cc1 | 29% (active)
COCCCN(C(=O)CSCc1ccc(C)cc1)c1c(N)n(Cc2ccccc2)c(=O)[nH]c1=O | -5.33% (inactive)
C=CCNC(=S)NNC(=O)c1cc(Cl)ccc1OC | 1.08% (inactive)
CC1(C)OC(=O)C(=CNC(CO)C(=O)O)C(=O)O1 (stereo not given) | -1.91% (inactive)
CN1C(=O)c2ccccc2C(C(=O)NCCCN2CCCC2)C1c1c[nH]c2ccccc12 (stereo not given) | 3.18% (inactive)
Cc1c(C(=O)NCCN2C(=O)S/C(=C\c3cccs3)C2=O)cccc1[N+](=O)[O-] | -7.3% (inactive)
Cc1cccc(N2CCN(C(=O)CCS(=O)(=O)c3ccc4c(c3)NC(=O)C(C)S4)CC2)c1C (stereo not given) | 2.02% (inactive)
CCOc1ccc(N2CC(C(=O)NCCN3C(=O)S/C(=C\c4cccnc4)C3=O)CC2=O)cc1 (stereo not given) | 7.93% (inactive)
O=C(COc1ccccc1Cl)Nc1ccc(C(=O)c2ccc(C(=O)O)cc2)cc1 | 0.16% (inactive)
O=C(CSc1nnc(-c2ccoc2)o1)N1CCOCC1 | -2.17% (inactive)
CCCCCOc1ccc(/C=C/C(=O)NCCc2nc3ccccc3[nH]2)cc1OC | -8.82% (inactive)
O=c1c(-c2cccc(Cl)c2)c[nH]n1-c1ccccc1 | -3.25% (inactive)
CC1(C)CC(=O)C/C(=N\NC(=O)c2cccs2)C1 | -2.89% (inactive)
CCOCCCNC(=O)c1cn(CC(C)C)c(=O)c2c1c1ccccc1n2C | 0.47% (inactive)
O=C(O)CSc1nccn1-c1cccc(Cl)c1 | -1.21% (inactive)
COC(=O)c1cc2c(ccn2C)n1C | -0.69% (inactive)

SMILES | inhibition
CCOc1ccc(-n2cnnn2)cc1S(=O)(=O)N1CCC(C)CC1C (stereo not given) | 3.81% (inactive)
COc1ccc(CCNC(=O)c2ccc3c(c2)NC(=O)C(N2CCOCC2)S3)cc1OC (stereo not given) | -0.92% (inactive)
O=C(COC(=O)CCOc1ccccc1)Nc1cc(S(=O)(=O)N2CCCCC2)ccc1Cl | -5.97% (inactive)
COC(=O)C1=C(C(=O)OC)[C@@H]2N(C)c3ccccc3[C@@]23C[C@@H](C(=O)OC)N(C(C)=O)C3=N1 | -0.85% (inactive)
COC(=O)c1ccc2ccccc2c1OC1OC(CO)C(O)C(O)C1NC(C)=O (stereo not given) | -2.18% (inactive)
CC(CC(=O)C1C(C)C=CCC1(C)C)NNC(N)=O (stereo not given) | 0.24% (inactive)
O=c1[nH]n(-c2ccc([N+](=O)[O-])cc2)c(=O)c2ccccc12 | 22.9% (active)
O=C(NCCCc1ccccc1)c1cc(COc2c(F)cccc2F)on1 | -0.18% (inactive)
CCOc1ccc(S(=O)(=O)N2CCCC(C(=O)N3CCC(C(N)=O)CC3)C2)cc1Cl (stereo not given) | -0.84% (inactive)
O=[N+]([O-])c1ccc(N(CCO)Cc2ccccc2)c([N+](=O)[O-])c1 | -0.28% (inactive)
CCN1C(=O)/C(=C2/Sc3ccccc3N2CCCS(=O)(=O)O)SC1=S | 14.2% (active)
COc1cccc(NC(=O)N2CCCC2C(=O)NC2CCCCC2)c1 (stereo not given) | 15.1% (active)
Cn1nccc1C(=O)N1CCCC(C(=O)c2ccc(Oc3ccccc3)cc2)C1 (stereo not given) | 6.29% (inactive)
O=C(O)CCS(=O)(=O)c1ccc(-c2ccccc2)cc1 | -0.07% (inactive)
CCOc1ccc(N(CC(=O)NCCc2ccc(OC)cc2)S(C)(=O)=O)cc1 | 1.18% (inactive)
COc1ccccc1C(CNC(=O)c1cccc(S(=O)(=O)Nc2ccc(F)cc2)c1)N(C)C (stereo not given) | -0.85% (inactive)
CCOC(=O)C1(CC2CCCCO2)CCN(Cc2nc(-c3cccs3)oc2C)CC1 (stereo not given) | -3.08% (inactive)
O=C(N/C(=C\c1ccc(F)cc1)C(=O)N1CCCCCC1)c1ccccc1 | -1.76% (inactive)
CCn1c(SCc2ccccc2)nc2cc(OC)c(OC)cc2c1=O | -1.81% (inactive)
COc1cccc(NC(=O)C2CCCN2C(=O)OCc2ccccc2)c1 (stereo not given) | 1.14% (inactive)
COc1cccc(-c2nc(CS(=O)CC(=O)NCc3ccc(F)cc3)c(C)o2)c1 (stereo not given) | 1.75% (inactive)
COc1ccccc1C(=O)NC(CCSC)C(=O)N1CCN(C(C)=O)CC1 (stereo not given) | -1.6% (inactive)
CCN(Cc1ccccc1)S(=O)(=O)c1cc(C(=O)O)ccc1OC | -4.32% (inactive)

SMILES | inhibition
O=C(NCc1ccccc1Cl)C1CCN(c2ncnc3c2nc2n3CCCCC2)CC1 | 3.58% (inactive)
O=C1NC2(CCCCCC2)C(=O)N1CCS(=O)(=O)Oc1ccccc1 | -0.42% (inactive)
O=C(c1ccc(Br)o1)N1CCN(CCOc2ccccc2)CC1 | 2.69% (inactive)
COc1cccc(/C=C/C(=O)OCC(=O)N2CCCc3ccccc32)c1 | -0.36% (inactive)
C=CCNC(=O)c1sc(SC)cc1-c1ccc(Cl)cc1 | 21.3% (active)
COc1ccc(NS(=O)(=O)c2cccc(C(=O)NCCc3ccc(S(N)(=O)=O)cc3)c2)cc1 | 0.92% (inactive)
Cc1cc(OCC(=O)N2CCN(c3ncccn3)CC2)ccc1Cl | -2.47% (inactive)
CCOc1ccc2ccccc2c1/C=N/NC(=O)c1c(C)cc(C)[nH]c1=O | -5.43% (inactive)
CCc1c(SCCC(=O)O)nc2ccccc2c1C | 2.67% (inactive)
Cc1cc(C)c(C#N)c(SCC(=O)NN2CC(=O)N(c3ccccc3F)CC2=O)n1 | -0.67% (inactive)
CCCCN(C(=O)/C=C/c1ccco1)c1c(N)n(CC(C)C)c(=O)[nH]c1=O | -1.43% (inactive)
CCCCn1c(N)c(N(CCC(C)C)C(=O)c2ccc([N+](=O)[O-])o2)c(=O)[nH]c1=O | -7.18% (inactive)
CCc1noc(C)c1C(=O)N1CCN(S(=O)(=O)c2cccc(C(F)(F)F)c2)CC1 | -4.37% (inactive)
CCCCN1C(=O)/C(=C2/Sc3ccc(Cl)cc3N2CC)SC1=S | 2.19% (inactive)
Cc1ccc2c(c1)N(S(=O)(=O)c1cc(-c3cc(C)no3)ccc1C)CCO2 | -4.6% (inactive)
O=c1[nH]n(-c2cccc(Cl)c2)c2ncccc12 | 29.8% (active)
O=C1CN(C(=O)COc2c(Cl)cccc2Cl)c2ccccc2N1 | -0.08% (inactive)
CN(CCOc1ccccc1)C(=O)c1cc(COc2c(F)cccc2F)on1 | 17.4% (active)
CCN(CC(=O)Nc1c(F)cccc1F)C(=O)c1ccc(S(=O)(=O)N2CCCCC2)cc1 | 0.21% (inactive)
O=C(Nc1nnc(C2COc3ccccc3O2)o1)c1ccc(F)cc1 (stereo not given) | -3.93% (inactive)
COc1cc(OC)cc(C(=O)NNC(=O)CNC(=O)c2ccc(Br)o2)c1 | -3.43% (inactive)
Cc1ccc(OCc2cc(C(=O)N(C)CCc3ccccc3)no2)cc1C | 2.48% (inactive)
Cc1cc2ccccn2c1C(=O)c1cccc(S(=O)(=O)N2CCOCC2)c1 | -1.9% (inactive)

SMILES | inhibition
CC(=O)Nc1ccc(N2C(=O)C3C4CC(=O)C(c5ccccc54)C3C2=O)cc1 (stereo not given) | 1.72% (inactive)
Cc1cccc(N2CCC(NCc3c(C(=O)N4CCCCC4)nc4c(C)cccn34)CC2)c1 | 0.61% (inactive)
COCCNc1nc2nonc2nc1N1CCCC1c1nccs1 (stereo not given) | 1.24% (inactive)
CCCCc1nc2cc(C(=O)N3CCCCC3CCO)ccc2o1 (stereo not given) | -0.28% (inactive)
COc1ccc(/C=C2\CCCC3C2=NN(C(=O)c2scnc2C)C3c2ccc(OC)cc2)cc1 (stereo not given) | -3.35% (inactive)
COc1ccc(/C=C(\NC(=O)c2ccccc2)C(=O)NCCN2CCOCC2)cc1OC | -3.08% (inactive)
O=C(NC(Cc1ccc(O)cc1)C(=O)O)/C(=C/c1ccccc1)NC(=O)c1ccccc1 (stereo not given) | -3.61% (inactive)
Cc1ccc(C2=NN(C)c3nc4ccccc4n3C2)cc1 | -2.83% (inactive)
Cc1cc(-c2ccccc2)nc(N2CCC(C(=O)NC34CC5CC(CC(C5)C3)C4)CC2)n1 | -0.18% (inactive)
CCCCCCCCCCCC(=O)O | 1.07% (inactive)
Cc1ccc(S(=O)(=O)N2CCC(C(=O)N[C@@H](C)C(=O)NCc3ccccc3)CC2)cc1 | -4.86% (inactive)
O=C(CCn1c(SCC(=O)c2ccccc2)nc2ccccc2c1=O)NCc1ccc(F)cc1 | 33.2% (active)
CCn1cc(CN2CCC(C(=O)Nc3cccc(-c4cccc(Cl)c4)c3)CC2)c(C)n1 | -1.53% (inactive)
Cc1ccc(CNC(=O)CCNS(=O)(=O)c2ccc(Br)s2)cc1 | 0.04% (inactive)
O=C(CCCn1c(SCC(=O)c2ccccc2)nc2ccccc2c1=O)NCC1CCCO1 (stereo not given) | 2.13% (inactive)
O=C(NCc1ccccc1)[C@H]1C[C@@H]1[C@H](NP(=O)(c1ccccc1)c1ccccc1)c1ccccc1 | -4.27% (inactive)
C=CCSC(CC)(CC)C(N)=O | 6.47% (inactive)
COC(=O)c1ccc(SCc2ccccc2)nc1 | -1.56% (inactive)
CC(=O)N1C(C)c2ccccc2C(C)(C)CC12CCCCC2 (stereo not given) | 0.06% (inactive)
CCN(CC)S(=O)(=O)c1ccc(N2CCOCC2)c(NC(=O)c2ccc(=O)n(C)n2)c1 | 3.13% (inactive)
CCOC(=O)c1nnn2c1nc(N1CCN(c3ccccc3)CC1)c1ccccc12 | -0.46% (inactive)
